According to PubChem BioAssay:
Values without a mark were called inactive. How the calls were made is not given here.

The compounds below were run against Pantothenate synthetase (Mycobacterium tuberculosis (strain ATCC 25618 / H37Rv)) (UniProt P9WIL5) (assay: Recombinant Mtb pantothenate synthetase (PanC) inhibitors, coupled enzyme, confirmatory (AID 375;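 further: 0% = full reaction with vehicle and 100% = no enzyme background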)). Settings: coupled enzyme assay; at 10 µM, active compounds read high.
Chain of Pantothenate synthetase (Mycobacterium tuberculosis (strain ATCC 25618 / H37Rv)) (P9WIL5 whole entry, looked up): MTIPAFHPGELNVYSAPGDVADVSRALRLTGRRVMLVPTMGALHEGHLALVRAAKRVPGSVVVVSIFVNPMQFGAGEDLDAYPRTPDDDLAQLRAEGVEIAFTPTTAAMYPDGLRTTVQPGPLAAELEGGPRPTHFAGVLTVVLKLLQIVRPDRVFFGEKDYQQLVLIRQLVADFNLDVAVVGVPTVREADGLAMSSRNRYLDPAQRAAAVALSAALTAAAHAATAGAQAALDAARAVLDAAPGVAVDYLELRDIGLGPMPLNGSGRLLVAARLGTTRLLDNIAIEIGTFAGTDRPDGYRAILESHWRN
With `CCC(=O)N(Cc1cc2c(C)ccc(C)c2[nH]c1=O)C1CCCCC1` the inhibition was 0%. `O=C(NC1CCCCC1NC(=O)c1ccco1)c1ccco1` (stereo not given) was tested, and the inhibition was 0%. `COc1ccc(OC)c(N(CC(=O)N2CCN(c3cc(Cl)ccc3C)CC2)S(C)(=O)=O)c1` was tested, and the inhibition was 2%. With `O=C1NC(=O)C2(CCC(C(=O)O)C2)N1` (stereo not given) the inhibition was 11%. Compound `C=CCOc1ccc(C2/C(=C(\O)c3c(C)[nH]c(C(=O)OC)c3C)C(=O)C(=O)N2CCN(C)C)cc1` (stereo not given) has an inhibition of 0%. With `O=C(NCCN1CCOCC1)c1ccc2c(c1)N(Cc1ccccc1)C(=O)CS2` the inhibition was 0%. For `COCCOC(=O)C1=C(C)NC(C)=C(C(=O)OC(C)C)C1c1cccc([N+](=O)[O-])c1` (stereo not given), the inhibition was 0%. For `Cn1cnc2c1c(=O)n(Cc1cccc(Br)c1)c(=O)n2C`, the inhibition was 1%. In the case of `CCN1CCCC1CNCc1ccc(Cl)cc1Cl` (stereo not given), the inhibition is reported as 0%. In the case of `CNC(=O)c1ccc2nc(NC(C)=O)sc2c1`, the inhibition is reported as 0%. In the case of `O=C(CN1CCCCCC1)OCCN=C1NS(=O)(=O)c2ccccc21`, the inhibition is reported as 0%. Compound `NS(=O)(=O)c1ccc(NC(=O)CSc2nnc(Cc3cccs3)n2-c2ccccc2)cc1` has an inhibition of 1%. `CCOC(=O)C1CCN(C(=O)CSc2cc(=O)n(CC)c3ccccc23)CC1` showed an inhibition of 4%. In the case of `O=C(CSc1nnc2ccccn12)NCCN1C(=O)CSC1=O`, the inhibition is reported as 0%. For `Cc1nn(C(=O)c2cc3sccc3[nH]2)c(C)c1C`, the inhibition was 0%. `CCOC(=O)C1CCN(c2c(N3CCCCCC3)c(=O)c2=O)CC1` was tested, and the inhibition was 2%. Work on `N=c1c(C(=O)NCc2ccccc2)cc2c(=O)n3ccccc3nc2n1Cc1ccco1` yielded an inhibition of 0%. With `CCOc1ccc(NC(=O)C(C)Sc2nnc(C)n2C)cc1` (stereo not given) the inhibition was 0%. With `O=C1c2ccccc2C(Nc2ccc(-c3nc4ccccc4[nH]3)cc2)N1Cc1ccco1` (stereo not given) the inhibition was 5%. In the case of `Cn1c(=O)c2c(nc(SCCCO)n2Cc2ccccc2Cl)n(C)c1=O`, the inhibition is reported as 3%. With `CC(CCc1ccccc1)NC(=O)CSc1nc(N)cc(N)n1` (stereo not given) the inhibition was 0%. In the case of `COc1ccc(C2CC(c3ccc(Cl)cc3)Nc3nc(NC(=O)c4ccco4)nn32)cc1` (stereo not given), the inhibition is reported as 4%. Work on `Cc1cc(C)nc(NS(=O)(=O)c2ccc(NC(=O)Cn3c(=O)oc4ccccc43)cc2)n1` yielded an inhibition of 1%. `Cc1noc(C)c1CSc1nnc2scc(-c3ccc(Cl)cc3)n12` was tested, and the inhibition was 0%. `CN(C(=O)c1ccncc1)C1CC(C)(C)N(O)C(C)(C)C1` gave an inhibition of 0%. Work on `CN(C)c1ccc(NC(=O)Cn2cc3c(n2)CCCC3)cc1` yielded an inhibition of 0%. For `Oc1ccc(N2CCN(C(c3ccncc3)c3nnnn3C3CCCC3)CC2)cc1` (stereo not given), the inhibition was 11%. In the case of `COc1ccccc1CN1C(=S)SC(C)(C)C1NO` (stereo not given), the inhibition is reported as 0%. For `CCc1ccccc1N1CC23C=CC(O2)C(C(=O)O)C3C1=O` (stereo not given), the inhibition was 0%. `COc1cc(OC)c(-c2nn3c(C4CCCCC4)nnc3s2)cc1OC` was tested, and the inhibition was 0%. Work on `CCOC(=O)N1CCN(C(=O)CSc2ncnc3ccccc23)CC1` yielded an inhibition of 0%. Work on `CC(=O)c1cc(Cl)ccc1OC(=O)c1ccco1` yielded an inhibition of 0%. In the case of `CCC1(C)Cc2c(C#N)c(N)n(-c3ccccc3)c(=O)c2CO1` (stereo not given), the inhibition is reported as 0%. For `COc1ccc(CCNC(=O)c2ccc(N3CCCC3=O)cc2)cc1OC`, the inhibition was 0%. `O=C(O)C1CSC2c3ccccc3C(=O)N12` (stereo not given) showed an inhibition of 0%. `O=C(NCCCN1CCOCC1)c1ccc(CS(=O)(=O)c2c(Cl)cccc2Cl)o1` was tested, and the inhibition was 0%. With `CCCCc1c(O)nc(SCC(=O)Nc2ccc3c(c2)CCC3)[nH]c1=O` the inhibition was 2%. Compound `Cc1cc2c(=O)n(CC(=O)N3CCN(c4ccccc4)CC3)cnc2s1` has an inhibition of 0%. Work on `COc1cccc2cc(C(=O)N3CCN(c4ccc(C)cc4C)CC3)c(=O)oc12` yielded an inhibition of 0%. In the case of `S=c1[nH]nc(-c2ccco2)n1-c1cccc2ccccc12`, the inhibition is reported as 0%.
